Compounds with a hit are over-represented: about 2.6% of the library has one in this group of screens.
GPR7 antagonist: human neuropeptides B/W receptor 1 antagonism; P48145; GPR7-expressing cells, fluorescence antagonist assay; inhibition, % at 4.4 µM; 1.1% of 290,000 active; AID 1861; in the data active = inhibition above about 16%, passing the limit was not always enough;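 note: cells stimulated with the agonist NPW; 0% = agonist with vehicle and 100% = vehicle without agonist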
Target sequence (P48145 whole entry, looked up): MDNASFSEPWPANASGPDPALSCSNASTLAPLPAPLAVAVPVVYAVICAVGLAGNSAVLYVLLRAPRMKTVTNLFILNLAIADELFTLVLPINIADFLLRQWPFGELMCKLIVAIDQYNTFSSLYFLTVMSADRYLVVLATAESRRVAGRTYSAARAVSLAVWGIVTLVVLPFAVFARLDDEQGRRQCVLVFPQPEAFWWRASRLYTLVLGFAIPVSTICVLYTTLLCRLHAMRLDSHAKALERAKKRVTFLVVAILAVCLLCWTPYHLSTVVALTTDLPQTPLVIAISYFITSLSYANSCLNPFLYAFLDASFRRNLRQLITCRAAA
KLF5 inh: suppresses KLF5 promoter-driven expression. DLD-1 KLF5 promoter-luciferase reporter, luminescence. inhibition, % at 5 µM. 0.23% of 290,000 active. AID 1700;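 active = inhibition above a per-plate limit of that plate's mean compound inhibition plus 3 SD, cut at about 60% in these data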;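 note: 0% = DMSO wells and 100% = LY294002 at 200 µM; higher means less KLF5 promoter-driven luciferase light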
IEC-6 tox: counter-screen for KLF5 inhibitors: cytotoxicity in IEC-6 cells; IEC-6 cytotoxicity, luminescence viability; inhibition, % at 5 µM; 0.78% of 290,000 active;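 note: 0% = plate median of test compound wells and 100% = cytotoxic reference compound wells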
Ba/F3 V617F tox: reduce viability of Ba/F3 cells dependent on JAK2V617F | Ba/F3 EpoR-JAK2V617F viability, ATP luminescence | inhibition, % at 5.6 µM | 1.1% of 220,000 active | AID 1446;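 active = inhibition above the campaign mean plus 3 SD over all tested compounds, cut at about 24% in these data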;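 note: cytokine-independent growth of Ba/F3 cells driven by EpoR plus mutant JAK2; 0% = DMSO-treated cells and 100% = JAK inhibitor I control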
DNA FID counter: displaces DNA intercalator in HCV helicase counter-screen. DNA fluorescent intercalator displacement, fluorescence. 0.17% of 290,000 active. AID 1845. inhibition, % at 7.9 µM; in the data active = inhibition above about 37%;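 note: 0% = vehicle and 100% = reference compound; higher means more ethidium bromide displaced from hairpin DNA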
BaF3 parental: reduces parental Ba/F3 cell viability, JAK2V617F counter-screen | CellTiter-Glo ATP luminescence | inhibition, % at 5.6 µM | 1.1% of 220,000 active | AID 1486;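 active = inhibition above a per-campaign cutoff, the mean inhibition of all tested compounds plus 3 SD, cut at about 27% in these data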;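 note: 0% = DMSO wells and 100% = JAK Inhibitor I control wells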
GPR7 antag conf: confirmation of human GPR7 antagonists | shares compounds with GPR7 antagonist | GPR7-expressing cells, calcium fluorescence antagonist mode | inhibition, % at 4.4 µM | 52% of 2,400 active | AID 1952; in the data active = inhibition above about 24%;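 note: stimulated with the GPR7 agonist NPW; 0% = agonist plus vehicle and 100% = vehicle alone without agonist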
MCHR1 antagonist: antagonizes human MCHR1, a GPR7 antagonist counter-screen; shares compounds with GPR7 antagonist; MCHR1-expressing cells, fluorescence antagonist assay; inhibition, % at 4.4 µM; 62% of 2,400 active;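 note: 0% = vehicle with agonist and 100% = vehicle without agonist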
* = called active by the depositor; / = not tested or not shown; ! = not active in a repeat. Cut-off read from the data, not from the text of the source, unless noted: active = inhibition above about 22%; inactive = the rest.

SMILES	GPR7 antagonist	KLF5 inh	IEC-6 tox	Ba/F3 V617F tox	DNA FID counter	BaF3 parental	GPR7 antag conf	MCHR1 antagonist
CCOCCOC(=O)c1[nH]c2c(c1C)C(=O)CC(c1ccc(OC)c(OC)c1)C2 (configuration not stated)	-1	-42	5	/	-34	/	/	/
CC(C)c1ccccc1OCC(O)CN1CCN(S(=O)(=O)c2ccc([N+](=O)[O-])cc2)CC1 (configuration not stated)	47*	-13	-4	/	-6	/	45*	76*
O=C(CN(Cc1ccco1)C(=O)c1cccc(Cl)c1)Nc1c(Cl)cc(Cl)cc1Cl	1	1	7	1	-5	1	/	/
CCc1ccc(C2CC(c3ccccc3C)n3nc(N)nc3N2)cc1 (configuration not stated)	25*	-8	0	-4	-22	0	11	4
CC(C)c1cccc(C(C)C)c1NC(=O)CNCc1ccccc1F	22*	-22	-1	1	-15	9	30*	32*
COc1ccc(C)cc1S(=O)(=O)n1cnc(C)c1	-10	-25	-1	/	0	/	/	/
Clc1ccccc1-c1nnn(Cc2ccc(-c3nn[nH]n3)cc2)n1	24*	-15	-1	1	-30	2	29*	19
COc1cccc(CN2CCNC(=O)C2CC(=O)N(C)CCC2CCOCC2)c1OC (configuration not stated)	-7	3	5	/	-17	/	/	/
O=C(Cc1n[nH]c(=O)c2ccccc12)N1CCN(c2ccc(F)cc2)CC1	22*	-22	5	-2	-5	1	-7	4
O=[N+]([O-])c1cccc(S(=O)(=O)NCC2CC3CCC2C3)c1 (configuration not stated)	38*	-34	-1	/	-5	/	-2	-9
CCOc1ccccc1NC(=O)N1CCC(c2nc3ccc(C)cc3[nH]2)CC1	-8	-31	-4	-2	-4	5	/	/
O=S(=O)(c1cccs1)N1CCN(Cc2cccc(F)c2)CC1	30*	-16	2	/	-5	/	9	14
O=P(OC1CCCCC1)(OC1CCCCC1)C(Nc1ccccc1)c1cccnc1 (configuration not stated)	32*	1	-3	-2	-50	-3	31*	39*
Cc1cc(C)c2cc(C#N)c(SCC(=O)NCc3ccco3)nc2c1	-4	-18	-2	6	-12	7	/	/
CCC(C)NCCOCCOc1ccc(Cl)c(C)c1C (configuration not stated)	21*	1	-2	-1	17	4	24*	25*
CCc1cccc(CC)c1NC(=S)Nc1ccccc1	-1	-15	2	-3	1	4	/	/
C=CCC1Cc2c(Br)cccc2C(CC=C)N1 (configuration not stated)	-9	2	0	4	-4	8	/	/
CCOC(=O)c1ccccc1NC1c2ccccc2C(=O)N1c1cc(C)ccn1 (configuration not stated)	-14	-37	-7	0	-22	9	/	/
O=c1c2sccc2n(Cc2cccc(F)c2)c(=O)n1-c1ccc(F)cc1	-7	11	-15	-4	-7	4	/	/
O=C(C1=C[C@H](C2CCCCC2)C[C@H](OCCCCO)O1)N1CCN(Cc2ccc3c(c2)OCO3)CC1	-2	8	3	0	-27	-1	/	/
CCN1CC(O)=C(c2nc3ccccc3s2)C1=N	0	-38	0	-3	1	3	/	/
COc1ccccc1CNC(=O)CN1C(=O)c2ccccc2S1(=O)=O	2	-5	1	/	-5	/	/	/
CCOC(=O)c1cnc(Cc2ccccc2)[nH]c1=O	0	-12	-1	/	-8	/	/	/
Cc1nn(-c2ccccc2)c(Cl)c1CN(C(=O)CCl)c1ccc(Cl)cc1	95*	-6	6	7	-30	9	99*	100*
COC(=O)CC1C(=O)NCCN1C(=O)CSc1nc2ccccc2c(=O)n1CC(C)C (configuration not stated)	-14	-4	0	3	-24	1	/	/
SMILES	GPR7 antagonist	KLF5 inh	IEC-6 tox	Ba/F3 V617F tox	DNA FID counter	BaF3 parental	GPR7 antag conf	MCHR1 antagonist
CCO[C@H]1OC(C(=O)NCc2ccccc2)=C[C@@H](c2ccc3c(c2)OCO3)[C@@H]1CCCO	33*	3	-3	-5	-30	-2	18	16
Cc1ccc(NC(=O)C2CCN(S(=O)(=O)c3ccc4c(c3)C(C)(C)C(=O)N4C)CC2)c(C)c1	30*	0	4	/	-41	/	-1	4
Cc1cc(C)cc(NC(=O)C2C3C=CC4(O3)C2C(=O)N(CCCN2CCCC2)C4C(=O)NC2CCCC(C)C2C)c1 (configuration not stated)	27*	-6	4	/	26	/	-19	-11
COc1ccc(/C=C/C(=O)NC(=S)Nc2ccc(Br)cn2)cc1	1	-65	-6	/	-4	/	/	/
N#Cc1c(N2CCCCC2)nc(N2CCCCC2)c2c1CCN(Cc1ccccc1)C2	46*	-25	13	10	17	6	-13	17
COCCn1nnnc1C(c1cc2cccc(C)c2[nH]c1=O)N1CCN(c2ccccc2F)CC1 (configuration not stated)	9	29	4	1	-7	6	/	/
CCOC(=O)c1c(-c2cccs2)csc1NC(=O)C(C)(C)C	-17	4	-6	-1	-16	7	/	/
Cc1c(C(=O)N2CCN(Cc3ccc4c(c3)OCO4)CC2)sc2ncnc(N3CCN(c4ccccc4)CC3)c12	44*	-23	2	/	-32	/	44*	81*
O=C(OC1C2CCC1C1CN(CCc3ccccc3)CC12)c1ccccc1 (configuration not stated)	42*	16	-9	-2	8	9	42*	24*
O=C(NCc1cccnc1)/C(=C/c1ccc(-c2cccc(C(F)(F)F)c2)o1)NC(=O)c1ccccc1	-5	-1	-1	0	-12	4	/	/
CC(=O)Nc1ccc(S(=O)(=O)N2CCc3cc4c(cc3C2)OCCCO4)cc1	29*	-34	1	/	-20	/	15	37*
Cc1ccc(S(=O)(=O)Nc2ccc(Br)cc2C(NCC(=O)O)c2ccccc2)cc1 (configuration not stated)	-4	31	4	0	-19	-1	/	/
Cc1ccc(OCC(=O)Nc2ccc3c(c2)nc(CCN2CCCCC2)n3C)cc1	22*	-22	1	/	18	/	-8	7
O=C(c1nnsc1S(=O)c1ccc(Cl)cc1)N1CCOCC1 (configuration not stated)	25*	14	14	90*	1	40*	37*	92*
C=CCNC(=O)c1onc(CSc2ccc(F)c(F)c2)c1C(=O)O	-2	-25	-4	-1	-24	0	/	/
COc1ccc(-c2noc(CCC(=O)NCc3cccnc3)n2)cc1	-10	-13	-2	0	-8	2	/	/
COc1ccc(C(=O)NCc2ccc3c(c2)cc(C)n3C)cc1	23*	-11	-3	-3	-21	4	5	4
